Structures are written as SMILES. Among all 410,000 compounds or so, about 18,000 (4.4%) were called active. Not shown: some 7% with an inconclusive outcome. Only a selection was taken, and actives are over-represented in it overall. Values without a mark were called inactive. No stated cut-off is given here; in the data, active means activity change below about -60%; inconclusive means no clear call, values can overlap the other calls; inactive means above about -39%.
On the % scale 0 is the no-effect control and ±100 the full control effect.

The test is described as follows: qHTS Assay for inhibitors of the human cytomegalovirus (HCMV). The following applies: HFF cells, HCMV-luciferase reporter, 72 h; at 57.5 µM; stronger effect = lower value. The gist of the method: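 Two-dose cell screen: HFF monolayers treated with compounds and infected with luciferase-expressing HCMV at 1 PFU/cell, 72 h at 37C, then lysed for luciferase measurement.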
(qHTS replaces the single test concentration by a dilution series.)
Take `N#Cc1ccc(-c2cccs2)nc1SCc1ccc(Br)cc1`: the activity change, negative = inhibition was 5.81%.
To `CCN(CCCNC(=O)CSc1cc(=O)n(C)c2cc(Cl)ccc12)c1cccc(C)c1` belongs 1.12%; to `FC(F)(F)c1nnc2c3ccccc3c(Cl)nn12`, -86.4% (active); to `COc1ccc(S(=O)(=O)N(C)C[C@H]2Oc3ccc(NS(=O)(=O)c4cccs4)cc3CC(=O)N([C@H](C)CO)C[C@H]2C)cc1`, 8.23%.
With `CCOc1cccc2cc(-c3cn4c(n3)sc3cc(C)ccc34)c(=O)oc12` the figure was 0.706%; with `COc1ccccc1N1CCN(c2ccc(=O)n(CC(=O)NCc3ccc(OC(C)C)cc3)n2)CC1`, 13.7%; with `Cc1cccc(CC(=O)N2CC(=O)Nc3ccc(F)cc3C2c2ccccc2)c1` (stereo not drawn), 12%.
For `Cc1ccc(NS(=O)(=O)c2ccc(C)c(NC(=O)COc3ccc4ccccc4c3)c2)c(C)c1`, the activity change, negative = inhibition is -81.5% (active).
With `Cc1cc(C)cc(OC(C)C(=O)Nc2nc3c(s2)CCCC3)c1` (stereo not drawn) the figure was -26.6%.
With `CCOc1ccccc1NC(=O)Cn1nnc(C(=O)Nc2ccc(C)c(C)c2)c1N` the figure was -18.4%; with `OC[C@@H]1CN(Cc2cccs2)C[C@H](n2cnc3c(Nc4ccccc4)ncnc32)O1`, -28.3%; with `O=C(COc1cccnc1[N+](=O)[O-])Nc1ccc(Cl)cc1F`, 9.57%.
To `Cc1nc(CNS(=O)(=O)c2cc([N+](=O)[O-])ccc2C)cs1` belongs 17.1%; to `Cc1ccc(S(=O)(=O)N2C[C@H]3n4c(=O)ccc(=O)n4C[C@H](OC(=O)NC4CCCC4)[C@@]3(O)C2)cc1`, -24.9%; to `CCOc1ccccc1CN1CCN(C2CCC2)CC1CCO` (stereo not drawn), -93.5% (active).
In the case of `OCCCNc1nccc(-c2cc(Nc3cccc(Cl)c3)ncn2)n1`, the activity change, negative = inhibition was -97.8% (active).
To `Cc1ccccc1CN1CCC(CNC(=O)c2cc3ccc4cccnc4c3[nH]2)CC1` belongs -34.7%.
With `CCCCN(CC)CCCNC(=O)CS(=O)(=O)Cc1nc(-c2cccc(OC)c2)oc1C` the figure was 29.6%.
Regarding `Cc1ncsc1CCCl`, the activity change, negative = inhibition was -26.8%.
As to `CCn1c(=O)c2cc(C(=O)Nc3cccc(C(C)=O)c3)sc2c2ccccc21`, the activity change, negative = inhibition was 8.05%.
To `CN1CCN(Cc2nc3cc(NC(=O)COc4ccc([N+](=O)[O-])cc4)ccc3n2C)CC1` belongs 18.6%.
To `O=C(Cn1cnc2ccccc2c1=O)NNC(=O)c1ccccc1F` belongs -0.88%; to `CCCc1cc(=O)[nH]c(SCC(=O)N2C(C)CCCC2C)n1` (stereo not drawn), 24.9%.
